Source: PubChem BioAssay

Columns and labels:
[1] = system: Botulinum neurotoxin type F light chain protease (Clostridium botulinum); experiment: Clostridium botulinum type F light chain protease inhibitors, microsphere substrate cleavage, validation (AID 588459); conditions: multiplex microsphere protease substrate cleavage assay, flow cytometry; at 10 µM; active compounds read high
[2] = molecular target: Botulinum neurotoxin type A (Clostridium botulinum) (UniProt P0DPI0); experiment: BoNT/A light chain protease inhibitors, biochemical, multiplex microsphere flow cytometry, validation set (AID 588460); conditions: at 10 µM, active compounds read high
[3] = molecular target: Lethal factor (Bacillus anthracis) (UniProt P15917); experiment: Bacillus anthracis lethal factor inhibition, microsphere flow cytometry protease assay, validation at 10 µM (AID 588461); conditions: multiplex microsphere protease cleavage assay, active compounds read high

Measured: inhibition

COc1cc2c(cc1NCc1ccc3c(c1)OCO3)oc1ccccc12
inactive: [1] -2.5% | [2] -0.9% | [3] -15.7%

C=CCNc1nc2c(c(=O)n(C)c(=O)n2C)n1CC(=C)C
inactive: [1] 3.1% | [2] 0.5% | [3] -0.3%

O=C(Cc1cccc2ccccc12)N1CC[C@@]2(O)CCCC[C@H]2C1
inactive: [1] 2.2% | [2] 0.2% | [3] -5.4%

CSCCC(NC(=O)OC(C)(C)C)C(=O)Oc1ccc2c(=O)c(-c3ccc4c(c3)OCCO4)coc2c1 (configuration not stated)
inactive: [1] -0.4% | [2] -0.4% | [3] -1.7%

CC(C)CN1CCN(Cc2ccc(C#CC(C)(C)O)cc2)CC1CCO (configuration not stated)
inactive: [1] 3.7% | [2] -1.1% | [3] -2.1%

c1ccc(CC2=NCCN2)cc1
inactive: [1] 1.9% | [2] -1.4% | [3] -4.7%

Cc1c(OCC(=O)NC(Cc2c[nH]c3ccc(O)cc23)C(=O)O)ccc2c3c(c(=O)oc12)CCC3 (configuration not stated)
inactive: [1] 3.2% | [2] -1.1% | [3] 3.7%

CC1Cc2ccccc2N1NC(=O)c1ccc(Cl)c(S(N)(=O)=O)c1 (configuration not stated)
inactive: [1] 1.4% | [2] 0.7% | [3] -0.2%

COc1ccc(C2(CCN=Cc3ccc(N(C)C)cc3)CCOC(C)(C)C2)cc1 (configuration not stated)
inactive: [1] 9.1% | [2] 1.6% | [3] -2%

O=C(/C=C/c1ccco1)NCc1ccc2c(c1)OCO2
inactive: [1] -2.9% | [2] -0.4% | [3] 6.8%

COc1ccc(CCNC(=O)c2c(O)c3c([nH]c2=O)CCCC3)cc1
inactive: [1] 2.6% | [2] 0.3% | [3] -14.2%

COC(=O)c1ccc(COc2ccc3c(C)c(C)c(=O)oc3c2C)o1
inactive: [1] 1.9% | [2] -0.8% | [3] 0.2%

O=c1c(-c2ccccc2)c(O)c2cccc3c2n1CCC3
inactive: [1] 3.3% | [2] 0.8% | [3] 10.4%

COc1ccc(Cl)cc1C(=O)NCCc1ccc(S(=O)(=O)NC(=O)NC2CCCCC2)cc1
inactive: [1] -1.1% | [2] -1.6% | [3] -9.4%

NCCCC(N)(C(=O)O)C(F)F (configuration not stated)
inactive: [1] -3% | [2] 0.5% | [3] -2.1%

O=C(CCCN1C(=O)/C(=C\c2cccc(Br)c2)SC1=S)Nc1cccnc1
inactive: [1] -1.7% | [2] -0.3% | [3] 2.4%

Cc1cc(C)c(NC(=O)NC(=O)C(Cl)(Cl)Cl)c(C)c1
inactive: [1] 2.9% | [2] 0.1% | [3] -3.8%

Cc1cc(O)c(C(C)C)cc1C1(c2cc(C(C)C)c(O)cc2C)OC(=O)c2ccccc21
inactive: [1] -0.9% | [2] -0.3% | [3] -8.1%

C#CCN(C)CCCOc1ccc(Cl)cc1Cl
inactive: [1] 1.1% | [2] -1.4% | [3] -10.6%

Nc1nc2c(nc(SCc3ccccc3Br)n2C2OC(CO)C(O)C2O)c(=O)[nH]1 (configuration not stated)
inactive: [1] -2.6% | [2] -1.9% | [3] -1.1%

CC(C)OC(=O)CC1C(=O)NCCN1C(=S)NC(=O)c1ccccc1Cl (configuration not stated)
inactive: [1] -1.8% | [2] -0.4% | [3] -0.2%

O=C(Cc1ccccc1[N+](=O)[O-])NCc1ccncc1
inactive: [1] -3.6% | [2] 0.9% | [3] -5.4%

COc1ccccc1/C=C/CN1CCN(Cc2ccc(F)cc2)C(CCO)C1 (configuration not stated)
inactive: [1] 5.5% | [2] -0.2% | [3] -1.4%

C/C=C/Cn1c(SC)nc2c1c(=O)[nH]c(=O)n2C
inactive: [1] -2.2% | [2] 0.9% | [3] -3.1%

CC1=NS(=O)(=O)c2cc(Cl)ccc2N1
inactive: [1] 1.4% | [2] -0.3% | [3] -1.8%

COC(=O)c1cc(-c2c(C)oc3cc(OC)ccc3c2=O)c(C)o1
inactive: [1] -0.4% | [2] -2% | [3] -6.6%

COc1ccc(OC)c(-c2oc3ccccc3c(=O)c2O)c1
inactive: [1] 0.6% | [2] 1.3% | [3] 2.9%

CCC(C(=O)Nc1ccc2c(c1)OCCO2)c1ccccc1 (configuration not stated)
inactive: [1] 0.7% | [2] -0.2% | [3] -1.8%

O=C(O)COc1ccc2occ(C(=O)c3ccccc3)c2c1
inactive: [1] -1.3% | [2] 0.2% | [3] 4.6%

COc1ccccc1CCn1cnc2c3cc(C)ccc3n(C)c2c1=O
inactive: [1] -0.5% | [2] -1% | [3] -9.2%

COc1cccc(CC2CC(=O)N(c3ccc4c(C)cc(=O)oc4c3)C2=O)c1 (configuration not stated)
inactive: [1] 3.1% | [2] -0.1% | [3] 4.1%

COc1cccc(N2C(=O)CC(c3c[nH]c4ccccc34)C2=O)c1 (configuration not stated)
inactive: [1] 1.4% | [2] 2.4% | [3] -2%

Nc1c2c(nc3ccccc13)CCCC2
inactive: [1] 5.3% | [2] 1.5% | [3] -0.3%

Cc1ccccc1C(=O)Nc1ccccc1C(=O)NCC(C)C
inactive: [1] -5.7% | [2] -0.4% | [3] 1.2%

CC(=O)OCC(=O)[C@H]1CC[C@H]2[C@@H]3CCC4=CC(=O)CC[C@]4(C)[C@H]3CC[C@]12C
inactive: [1] -5.8% | [2] -1.1% | [3] -5.7%

COC(=O)c1ccc(C(=O)OC)c(NC(=O)C(C)C)c1
inactive: [1] -0.3% | [2] -1.3% | [3] -1.4%

COC(=O)c1ccc(CC(=O)c2ccc(O)cc2O)o1
inactive: [1] -3.4% | [2] -0.8% | [3] -5.4%

COC(=O)c1ccc(=O)n(Cc2ccco2)c1
inactive: [1] 3.3% | [2] -0.2% | [3] 3.8%

COC(=O)c1cc(-c2ccc(C)o2)nc2ccccc12
inactive: [1] 1.8% | [2] 2% | [3] 2.2%

COc1ccc(N2CCN(C(=S)NCc3ccccc3)CC2)cc1
inactive: [1] 2.4% | [2] -0.6% | [3] 2.2%

CCCCCCCC(=O)OCC(O)CO (configuration not stated)
inactive: [1] -6.1% | [2] -0.1% | [3] -2%

C(=C\c1ccccc1)/CN1CCN(C(c2ccccc2)c2ccccc2)CC1
inactive: [1] -0.8% | [2] -1.7% | [3] -9.2%

CC(=O)O[C@]1(C(C)=O)CC[C@H]2[C@@H]3C=C(Cl)C4=CC(=O)CC[C@]4(C)[C@H]3CC[C@@]21C
inactive: [1] -0.5% | [2] -3.3% | [3] -4.2%

CCCCCC#CCC#CCC#CCC#CCCCC(=O)O
inactive: [1] 5.7% | [2] -0.6% | [3] -1.6%

COc1cc(C(=O)Nc2cccc(-c3nnc(-c4ccco4)o3)c2)ccc1OC(C)=O
inactive: [1] 3.1% | [2] 2.1% | [3] 0.6%

Cn1c(SCC(=O)c2ccccc2)nnc1-c1ccncc1
inactive: [1] 1.7% | [2] 0.4% | [3] 3.4%

Cc1cccc(-n2c(Cc3ccccc3)n[nH]c2=S)c1
inactive: [1] -1.9% | [2] -0.5% | [3] -2.9%

COc1ccc2c(c1)[N+](C)(C)C(C)(C)C=C2C
inactive: [1] -0.4% | [2] 0.1% | [3] 1.6%

COc1cc2nc(N3CCN(C(=O)C4COc5ccccc5O4)CC3)nc(N)c2cc1OC (configuration not stated)
inactive: [1] -0.3% | [2] 0% | [3] -2.9%

Cc1ccsc1/C=C/C1=NCCCN1C
inactive: [1] -0.9% | [2] 1.6% | [3] -3.7%

O=c1c2ccccc2nnn1Cc1cccc2ccccc12
inactive: [1] 0.5% | [2] 0.7% | [3] -9.5%

CC1=CC(C)(C)N2C(=O)C3(NCCc4c3[nH]c3ccccc43)c3cc(C)cc1c32 (configuration not stated)
inactive: [1] -0.9% | [2] -2.5% | [3] 0.2%

CC(=O)Nc1cc(O)cc(O)c1
inactive: [1] 6.1% | [2] 0.1% | [3] -1.2%

CCC(C(=O)OCCN(CC)CC)c1ccccc1 (configuration not stated)
inactive: [1] 2.4% | [2] 0.3% | [3] 3.3%

COc1ccc(CCN(C)Cc2nc(Cc3ccc(OC)c(OC)c3)no2)cc1OC
inactive: [1] 1% | [2] -1% | [3] 6.9%

COc1ccccc1C(=O)Nc1cc2cc(Br)ccc2oc1=O
inactive: [1] 3.8% | [2] 1.1% | [3] 0.4%

O=C(O)c1cccnc1
inactive: [1] 1.8% | [2] 2% | [3] 2.5%

O=c1cnn([C@@H]2O[C@H](CO)[C@@H](O)[C@H]2O)c(=O)[nH]1
inactive: [1] -0.1% | [2] 1.8% | [3] 5.4%

O=C1c2cccc3cccc(c23)C(=O)N1c1ccccn1
inactive: [1] -2.7% | [2] 0.1% | [3] 1.1%

Cc1nc(N[C@@H](Cc2c[nH]c3ccccc23)C(=O)O)c2oc3ccccc3c2n1
inactive: [1] 1.3% | [2] -0.2% | [3] -6.5%

O=C(O)c1cc(-c2ccc3c(c2)OCO3)nc2ccc(Br)cc12
inactive: [1] -1% | [2] 3% | [3] -2.6%

O=[N+]([O-])c1cc(/C=N/n2cnnc2)ccc1N1CCCC1
inactive: [1] -0.9% | [2] -0.6% | [3] -3.3%

Cc1nonc1CN(C)C(=O)c1ccc(OC2CCN(C(=O)c3cccnc3)CC2)cc1
inactive: [1] 3.6% | [2] 1.2% | [3] 10.7%

COc1ccc([C@@H]2Sc3ccccc3N(CCN(C)C)C(=O)[C@@H]2OC(C)=O)cc1
inactive: [1] -1.7% | [2] 0.1% | [3] 1%
